The values below come from PubChem BioAssay AID1460 (National Center for Advancing Translational Sciences (NCATS), 2008).

Values joined by “and” are separate entries in the source; they are usually repeats but may differ in a detail not shown here. Equal entries are not always repeated. In all, about 270,000 compounds went through this assay and about 5,800 (2.1%) were called active. Where a call stands in place of a potency, no number is given. Roughly 16% stayed inconclusive and do not appear here. Calls come from the whole dose curve; as a rule, active = well fitted inhibition curve with a large enough effect; inconclusive = small, poorly fitted or top-dose-only effect; inactive = flat fitted curve, though single readings scatter. This excerpt belongs to a sample that is enriched for actives.
Potency is the fitted concentration of half-maximal effect.

Sequence of Microtubule-associated protein tau (Homo sapiens) (P10636 561-689 P618L limits assumed): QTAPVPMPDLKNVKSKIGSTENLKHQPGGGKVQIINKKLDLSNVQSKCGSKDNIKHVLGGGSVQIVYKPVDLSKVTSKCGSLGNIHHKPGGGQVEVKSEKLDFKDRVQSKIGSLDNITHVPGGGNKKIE

The test concerns the target Microtubule-associated protein tau (Homo sapiens) (UniProt P10636). As to the kind of experiment: qHTS for Inhibitors of Tau Fibril Formation, Thioflavin T Binding. Note: nearly all actives have a fitted effect of over 55% in size. The following applies: recombinant tau K18 P301L (four-repeat tau fragment), heparin-induced fibrillization, ThT fluorescence; series mostly up to 57.4 µM. The source says: NIH Molecular Libraries Probe Production Network [MLPCN]
NIH Chemical Genomics Center [NCGC]
Assay Provider: Carlo Ballatore, University of Pennsylvania
The microtubule-associated protein tau is an abundant protein in the axons of neurons that stabilizes microtubules. With its ability to modulate microtubule dynamics, tau contributes directly or indirectly, to key structural and regulatory cellular functions. Particularly important is the influence tau exerts on axonal transport, which allows signaling molecules, trophic factors and other essential cellular constituents to travel along the axons. Under pathological conditions, tau becomes sequestered into insoluble aggregates called neurofibrillary tangles. This phenomenon is believed to have pathological consequences by promoting axonal transport deficits that ultimately lead to synaptic dysfunction and neuronal loss. To identify inhibitors of tau aggregation, a heparin-induced tau fibril formation assay was used that employed a recombinantly expressed fragment of tau, K18 (Q242-E372), bearing a P301L mutation (Gustke et al. 1994; Hong et al. 1998). This assay monitors tau fibrillization by Thioflavin T (ThT) fluorescence.
Gustke, N., B. Trinczek, et al. (1994). "Domains of tau protein and interactions with microtubules." Biochemistry 33(32): 9511-22.
Hong, M., V. Zhukareva, et al. (1998).
Li, W. and V. M. Lee (2006).
von Bergen, M., S. Barghorn, et al. (2001). "Mutations of tau protein in frontotemporal dementia promote aggregation of paired helical filaments by enhancing local beta-structure." J Biol Chem 276(51): 48165-74.
NCGC Assay Protocol Summary:
For screening, 2 uL/well human K18 P301L (15 uM unlabeled and 0.24 uM Alexa 594-labeled tau, final concentrations) in reagent buffer (100 mM sodium acetate pH 7) was dispensed into black solid 1536-well plates (Grenier) using a solenoid-based dispenser. Following transfer of 23 nL compound or DMSO vehicle by a pin tool, 2 uL/well heparin (20 uM final concentration) in reagent buffer was added and the plate centrifuged 15 s at 1000 RPM. Plates were incubated 6 hr at 37 C and then 1 uL/well ThT (30 uM final concentration) was added. After a 1 hr ambient incubation, the plates were read by an Envision (Perkin Elmer) to monitor ThT fluorescence (450/8 nm excitation and 510/23 nm emission).
Keywords: NIH Roadmap, MLPCN, MLI, MLSMR, NCGC, qHTS, tau, tauopathies, Alzheimer's disease, fibril, neurodegeneration, aggregation
Background: In qHTS, concentration-response curves come from the screen itself.
In the case of `CC[N+](C)(CC)CCC[n+]1c(-c2ccccc2)c2cc(N)ccc2c2ccc(N)cc21`, the Potency was 1.26 µM (active).

For the compound `CC[C@@H]1CN2CC[C@@H]1C[C@H]2[C@H](O)c1ccnc2ccc(OC)cc12`, the Potency entry was “inactive”.

Take `CC1=CC(=O)C2=C(C)C[C@H](O)[C@H]3[C@H](C)C(=O)O[C@@H]3C12` (stereo not given in full): the Potency result was “inactive”.

On to `Cc1nc2ccccn2c1P(=S)(N1CCCCC1)N1CCCCC1`, for which the Potency entry was “inactive”.

As for `CCN1CC2C3CCC(C)(O3)C2C1` (stereo not given), the Potency result was “inactive”.

`CCCCCCCCCCCCn1ccc(=N)cc1`: the Potency entry was “inactive”.

As for `O=C1NC(=O)C(CCc2ccccn2)(Cc2cccc(Cl)c2Cl)C(=O)N1c1ccc(Br)cc1` (stereo not given), the Potency entry was “inactive”.

As to `COc1ccccc1N=Nc1c(O)[nH]c(=S)[nH]c1=O`, the Potency is 12.6 µM (active).

Turning to `CCC1(C)CC(CCNCc2ccc(N(C)C)cc2)(c2ccc(F)cc2)CCO1` (stereo not given), the Potency entry was “inactive”.

With `N[C@H](C(=O)O)c1cc(=O)[nH]o1`, the Potency result is “inactive”.

Take `CCN(CC)CCOC(=O)c1cc2cc(COC)ccc2o1`: the Potency result was “inactive”.

For the compound `Cc1nn(Cc2ccccc2Cl)c(Cl)c1C(=O)OC(C(=O)NC(N)=O)C(C)C` (stereo not given), the Potency entry was “inactive”.

Consider `CCC(C)n1c(O)c(/C=N/Nc2nc3c(c(=O)n(C)c(=O)n3C)n2C)c(=O)[nH]c1=S` (stereo not given), for which the Potency is 11.2 µM (active).

Consider `CCCCC(=O)N/N=C/c1c(O)n(CC)c(=S)n(CC)c1=O`, for which the Potency result was “inactive”.

Consider `C=CCN1CCC2(C)c3cc(O)ccc3CC1[C@@H]2C` (stereo not given in full), for which the Potency entry was “inactive”.

For `O=C(OCC1O[C@@H](OC(=O)c2cc(O)c(O)c(O)c2)[C@@H](OC(=O)c2cc(O)c(O)c(O)c2)[C@@H](OC(=O)c2cc(O)c(O)c(O)c2)[C@@H]1OC(=O)c1cc(O)c(O)c(O)c1)c1cc(O)c(O)c(O)c1` (stereo not given in full), the Potency was 11.2 µM (active).

Turning to `C1CC[C@H]([C@@]23C[C@H](C[C@H]4CCCN[C@H]42)[C@@H]2CCCCN2C3)NC1`, the Potency result is “inactive”.

Regarding `CCCCC/C=C\C/C=C\C/C=C\C/C=C\CCCCCC(=O)NCCO`, the Potency result is “inactive”.

Take `CC(C)Oc1cccc(C(=O)C2CCCN(C3CCOCC3)C2)c1` (stereo not given): the Potency entry is “inactive”.

For the compound `O=C(O)C1C2CCC(O2)C1C(=O)O` (stereo not given), the Potency entry was “inactive”.

Regarding `Cc1cccc2c3c(ccc12)C1=C(C(=O)C3=O)C(C)CO1` (stereo not given), the Potency is 7.94 µM (active).

As to `c1cc2c(cc1CCNC1CCCCCC1)OCO2`, the Potency result was “inactive”.

Regarding `CCOC(=O)C(O)(c1ccc(NC(=O)c2ccco2)c(OC)c1)C(F)(F)F` (stereo not given), the Potency entry is “inactive”.

Regarding `O=C(OCCN1CCOCC1)C1(c2ccccc2)CCCC1`, the Potency result was “inactive”.

`C[N+]1(C)CCOC(O)(c2ccc(-c3ccc(C4(O)C[N+](C)(C)CCO4)cc3)cc2)C1` (stereo not given): the Potency entry is “inactive”.

For the compound `CC(C)(C)c1ccc(CN2C(=O)CN=C(c3ccccc3)c3ccccc32)cc1`, the Potency result was “inactive”.

Consider `CN1C2CC3CC1C(O3)C2O` (stereo not given), for which the Potency entry is “inactive”.

Regarding `CN(C)c1nc(N(C)C)nc(N(C#N)CCCl)n1`, the Potency result is “inactive”.

`CN1[C@@H]2CC[C@H]1CC(OC(=O)c1cc(Cl)cc(Cl)c1)C2` (stereo not given in full): the Potency entry is “inactive”.

`CC/C(=N\NC(=O)c1ccccc1O)c1c(O)n(Cc2ccccc2)c(=O)[nH]c1=O`: the Potency was 22.4 µM (active).

As for `Cc1ccc(Cn2c(C)c3cnn(CC(=O)N4CCC5(CC4)OCCO5)c(=O)c3c2C)cc1`, the Potency entry is “inactive”.

Take `CCOC(=O)C1(CCc2ccccc2)CCN(Cc2ccco2)CC1`: the Potency result is “inactive”.

For the compound `COC(=O)N(c1ccc(OC)cc1)P1(=S)OCCC(C)O1` (stereo not given), the Potency is 28.2 µM (active).

For `O=C(COc1ccc2ccccc2c1)N1CCN(Cc2ccncc2)CC1`, the Potency entry was “inactive”.

On to `N[C@@H](Cc1c[nH]c2ccccc12)c1nnc(SCc2c(F)cccc2Cl)o1`, for which the Potency result is “inactive”.

In the case of `COc1cccc(-c2nc3ccc(N4CCN(C)CC4)cc3[nH]2)c1`, the Potency result was “inactive”.

Take `Cn1c(O)c(C=Nc2ccc3c(c2)CCC3)c(=O)n(C)c1=O`: the Potency result was “inactive”.

As for `CCOc1cccc(=NC2CCCCC2)c2c(C)[nH]c(C)c12`, the Potency is 8.91 µM (active).

Turning to `O=c1oc2ccccc2c(O)c1C(c1ccccc1O)c1c(O)c2ccccc2oc1=O`, the Potency entry is “inactive”.

Regarding `N#Cc1c(Cl)c(Cl)c(Cl)c(C#N)c1Cl`, the Potency is 2.24 µM (active).

Turning to `Cc1ccc(-n2c(/C=C/c3cccc(C(F)(F)F)c3)nc3ccccc3c2=O)cc1`, the Potency result was “inactive”.

With `Cc1ncsc1CCCl`, the Potency result is “inactive”.

As for `N#CC(C#N)=Cc1cc(O)c(O)c([N+](=O)[O-])c1`, the Potency was 10 µM (active) and 17.8 µM (active).

Regarding `CC(=O)Oc1ccccc1C(=O)Nc1ncc([N+](=O)[O-])s1`, the Potency was 11.2 µM (active).

With `CCCCN1C2CCC1CC(OC(c1ccc(F)cc1)c1ccc(F)cc1)C2` (stereo not given), the Potency result is “inactive”.

Regarding `Cc1nnc(NC(=O)c2cccn(Cc3cccc(F)c3)c2=O)s1`, the Potency entry is “inactive”.

Take `C=CCN1CCC23c4c5ccc(O)c4O[C@H]2C(=O)CC[C@@]3(O)C1C5` (stereo not given in full): the Potency entry was “inactive”.

Turning to `c1ccc2sc(SNC3CCCCC3)nc2c1`, the Potency result was “inactive”.

For the compound `COC1CC(OC2CC[C@@]3(C=O)C4CC[C@]5(C)C(C6=CC(=O)OC6)CC[C@@]5(O)C4CC[C@]3(O)C2)OC(C)C1O` (stereo not given in full), the Potency entry was “inactive”.

Regarding `O=C(NC(c1ccc(Cl)cc1)P(=O)(Oc1ccccc1)Oc1ccccc1)OCc1ccccc1` (stereo not given), the Potency entry was “inactive”.

Turning to `CCC(=NCCc1ccccc1)c1c(O)n(C2CCCCC2)c(=O)[nH]c1=O`, the Potency entry was “inactive”.

As to `c1ccc(C2NCc3ccccc3-n3cccc32)cc1` (stereo not given), the Potency result is “inactive”.

In the case of `COc1ccc2[nH]cc(CCNCc3ccc(Br)cc3)c2c1`, the Potency result was “inactive”.

As for `CCN(CC)c1ccc([N+](=O)[O-])c2cccnc12`, the Potency is 11.2 µM (active).

Consider `CC(=O)c1c(O)c(C)c(O)c(Cc2c(O)c3c(c(C(=O)/C=C/c4ccccc4)c2O)OC(C)(C)C=C3)c1O`, for which the Potency is 15.8 µM (active) and 17.8 µM (active) and 12.6 µM (active).

Regarding `CN(C)CC1CCCCC1OC(=O)c1ccc(Cl)c(Cl)c1` (stereo not given), the Potency entry is “inactive”.

As for `CC[C@]1(O)C(=O)OCc2c1cc1n(c2=O)Cc2cc3ccccc3nc2-1`, the Potency result is “inactive”.

With `C=CCSSCC=C`, the Potency result was “inactive”.

For `O=C1NC(=O)N(c2ccccc2)C(=O)/C1=C/c1ccc([N+](=O)[O-])s1`, the Potency was 14.1 µM (active).

Regarding `CCOCCc1c(O)[nH]c(=S)[nH]c1=O`, the Potency result is “inactive”.

Regarding `CN(C)[C@@H]1C(=O)C(C(N)=O)=C(O)[C@@]2(O)C(=O)C3=C(O)c4c(O)cccc4[C@@](C)(O)C3CC12` (stereo not given in full), the Potency result was “inactive”.

For the compound `COc1cccc(N2C(=O)NC(=O)/C(=C\c3ccc([N+](=O)[O-])s3)C2=O)c1`, the Potency was 14.1 µM (active).

For the compound `Cc1ccc(Cn2nnnc2CN2CCC(n3nnc4ccccc43)CC2)cc1`, the Potency result is “inactive”.

Consider `CCCCCCCCc1[se]c2ccccc2c1Br`, for which the Potency entry was “inactive”.

As for `C[C@@]12CCC3C(CC[C@@H]4CC(O)CC[C@@]34C)C1CCC2O` (stereo not given in full), the Potency result was “inactive”.

With `COc1ccccc1-c1[se]c2ccccc2c1I`, the Potency entry was “inactive”.

Turning to `CC(=O)c1c(O)c(C)c(O)c(Cc2c(O)c3c(c(C(=O)/C=C\c4ccccc4)c2O)OC(C)(C)C=C3)c1O`, the Potency is 15.8 µM (active).

For `CC1=CC(=Cc2sc3ccccc3[n+]2C)C=C(C)O1`, the Potency was 15.8 µM (active).

For `NCCc1c[nH]c2ccc(O)cc12`, the Potency result is “inactive”.

For the compound `COc1ccccc1N=C1SCCCN1C`, the Potency result is “inactive”.

Take `CCCCC/C=C\C/C=C\C/C=C\C=C\[C@H](CCCC(=O)O)OO`: the Potency result is “inactive”.

Consider `CCCN(C/C=C/I)C1CCc2ccc(O)cc2C1` (stereo not given), for which the Potency entry was “inactive”.

On to `COC(=O)c1ccc2[se]c(CC3CCCCC3)c(I)c2c1`, for which the Potency entry was “inactive”.

Turning to `COc1cc(OC)cc(C2(C#N)CCN(C)CC2)c1`, the Potency result is “inactive”.

`Cc1cccc(N2C(=O)NC(=O)/C(=C\c3cnn(-c4ccccc4)c3)C2=O)c1`: the Potency entry is “inactive”.

Take `Cc1ccc2c(c1)=C/C(=C\c1c(O)[nH]c(=O)[nH]c1=O)C(=O)N=2`: the Potency result is “inactive”.

As for `CN1CCN(Cc2ccc(OC(F)(F)F)cc2)CC1`, the Potency entry is “inactive”.

Consider `COc1c(O)ccc2c1-c1c3c(cc4c1C(C2)N(C)CC4)OCO3` (stereo not given), for which the Potency entry is “inactive”.

Regarding `Cc1ccc(NC(=O)N(Cc2ccc3c(c2)OCO3)C2CCN(Cc3ccccc3)CC2)cc1F`, the Potency entry was “inactive”.

For the compound `Cc1ccc(CN2CCCC(C(=O)c3ccc4c(c3)OCO4)C2)cc1C` (stereo not given), the Potency entry is “inactive”.

Turning to `CC1(C)Cc2c(C#N)c(N3CCNCC3)nc(-c3ccco3)c2CS1`, the Potency entry was “inactive”.

With `CO[C@@H]1C[C@@H](C[C@H]2CC[C@H](C)[C@@H]([C@@H](C)C(=O)O)O2)O[C@]2(O[C@](C)([C@H]3CC[C@@](C)(C4OC([C@H]5O[C@@](O)(CO)[C@H](C)C[C@@H]5C)C[C@@H]4C)O3)C[C@H]2C)[C@@H]1C` (stereo not given in full), the Potency result is “inactive”.

On to `O=C(c1cc2nc(-c3ccccc3)cc(-c3ccccc3)n2n1)N1CCC2(CC1)OCCO2`, for which the Potency result is “inactive”.

In the case of `CC1=C(C(=O)Nc2ccccc2)SCCO1`, the Potency entry is “inactive”.

With `CCC(=NCc1ccco1)c1c(O)n(Cc2ccccc2)c(=O)[nH]c1=O`, the Potency result is “inactive”.
